Rows were chosen to be rich in hits. Some 1.8% of all compounds tested hit in one or more screens of this group.
Beta apoptosis = beta cell apoptosis inhibition; AID 435005; INS-1E cytokine-induced death, ATP luminescence, 48 h; percent of positive-control rescue, neutral wells zero; 300,000 tested, 0.8% active; protection from apoptosis, % (test concentration not listed);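 active = Every replicate reaches about 75%, or at least half do and their mean reaches it too, limit read from the data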;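 also: higher means more ATP so stronger rescue from cytokine killing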
Jurkat NFkB inh = lowers PMA/ionomycin-induced NF-kB signal in Jurkat cells | PMA/ionomycin-induced NF-kB luciferase reporter, luminescence | inhibition, % at 4 µM | 330,000 tested, 0.53% active; in the data active = inhibition above about 50%
Gli-Sufu antag = antagonists of Gli-Sufu signaling; Sufu-KO-LIGHT fibroblasts, Gli luciferase reporter luminescence; inhibition, % at 5 µM; 340,000 tested, 0.74% active; AID 588413;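 active = inhibition above about 55%, limit read from the data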
697 NFkB inh = lowers PMA/ionomycin-induced NF-kB signal in 697 B cells; 697 B-cell NF-kB luciferase reporter, 16 h; inhibition, % at 4 µM; 330,000 tested, 0.33% active; AID 435022; in the data active = inhibition above about 35%
697 NFkB conf = lowers PMA/ionomycin-induced NF-kB signal in 697 B cells. shares compounds with 697 NFkB inh. 697 B-cell NF-kB luciferase, 16 h. inhibition, % at 4 µM. 2,000 tested, 35% active. AID 449746; in the data active = inhibition mostly above about 28%, no sharp cut-off; inactive = mostly below about 22%
Gli-Sufu confirm = Gli-SUFU antagonism confirmation, single concentration; shares compounds with Gli-Sufu antag; Sufu-KO-LIGHT cells, Gli luciferase reporter, luminescence; inhibition, % at 5 µM; 2,500 tested, 40% active; AID 602428;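 active = mean inhibition at 5 µM reaching about 45%, limit read from the data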
Gli cytotox = cytotoxic in Gli-SUFU antagonist counter-screen; shares compounds with Gli-Sufu antag; Sufu-KO-LIGHT cells cytotoxicity, ATP luminescence; cytotoxicity, % at 5 µM; 2,500 tested, 32% active; AID 651994;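 active = mean cytotoxicity at 5 µM above about 25%, limit read from the data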;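 also: cells exposed to compound overnight for roughly 16 to 18 hours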
Wnt3a cs = inhibits Wnt3a reporter, counter-screen for Gli-SUFU antagonists. shares compounds with Gli-Sufu antag. Wnt-LIGHT cells, Wnt3a-driven luciferase reporter, luminescence. inhibition, % at 6.25 µM. 2,500 tested, 20% active;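 active = mean inhibition above about 25%, limit read from the data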
Hits are given with their value; - = inactive; ? = inconclusive; . = no result given.

SMILES	Beta apoptosis	Jurkat NFkB inh	Gli-Sufu antag	697 NFkB inh	697 NFkB conf	Gli-Sufu confirm	Gli cytotox	Wnt3a cs
Cc1cc(NC(=O)COc2ccccc2C)ccc1NC(=O)c1cccs1	-	-	-	-	.	-	-	-
CCC(C)Sc1cccc(-c2nc3ccc(C)cn3c2NCc2ccccc2)c1 (stereo not drawn)	?	-	-	-	.	.	.	.
Cc1cc(C)c(S(=O)(=O)NCc2ccncc2)c(C)c1	-	-	58.3	58.0	41.0	60.2	27.8	43.3
COc1cc(C[C@@H]2C(=O)OC[C@H]2Cc2ccc(OC)c(OC)c2)ccc1O	-	-	65.9	84.9	70.2	57.3	31.5	31.8
CC1CCc2nc(NC(=O)C3COc4ccccc4O3)sc2C1 (stereo not drawn)	-	-	-	-	-	.	.	.
N=c1ccn2c(n1)O[C@H]1[C@H](O)[C@@H](CO)O[C@H]12	-	-	60.1	52.0	44.8	45.9	-	40.6
CCOc1ccc(-c2nc(CSCC(=O)NC3CC3)c(C)o2)cc1	-	-	89.8	98.6	79.2	93.3	-	-
O=C(c1ccco1)N1CCN(c2ccnc3cc(Cl)ccc23)CC1	-	-	-	-	.	-	-	-
CCn1c(=O)cc(SCC(=O)N2CCN(C3CCCCC3)CC2)c2ccccc21	-	-	96.9	47.8	-	46.1	-	-
Cc1cc(C)c(CN2CCN(C(=O)Cn3cnc4c(NCc5ccccc5)ncnc43)CC2)c(C)c1	.	.	59.9	73.6	82.2	66.8	41.6	39.2
COc1ccccc1NCC(=O)n1nc(C)cc1C	-	-	-	-	.	-	-	-
CC(=O)C1=NN(c2ccccc2)C(c2cccs2)N1c1ccc(N(C)C)cc1 (stereo not drawn)	103.1	-	78.8	68.7	38.5	79.0	32.8	-
O=C(c1ccc2c(=O)n(-c3ccccc3)c(=S)[nH]c2c1)N1CCCCC1	-	-	60.4	38.2	-	54.5	36.2	-
Cc1ccc(NC(=O)N2CCc3ccccc32)cc1	-	-	-	-	.	.	.	.
COc1cccc(NC(=O)C2C3CCC4C(CCC32)C4(Cl)Cl)c1 (stereo not drawn)	-	-	-	-	.	.	.	.
COC(=O)c1cc(C(=O)c2ccc(Cl)cc2)n2c(=O)/c(=C\N(C)C)sc12	-	-	57.5	41.3	-	-	-	-
O=C1N/C(=C\c2ccc(O)cc2)C(O)=C1C=NCc1ccccc1	-	-	71.2	37.3	-	47.4	-	-
Cn1c(=O)c(C(=O)Nc2ccccn2)c(O)c2ccccc21	-	-	-	-	-	.	.	.
Cc1ccc(S(=O)(=O)CC2CSc3nc4ccccc4n32)cc1 (stereo not drawn)	91.9	-	71.8	61.8	75.2	70.4	-	47.2
CS(=O)(=O)N(CC(=O)N1CCCCCC1)c1ccc(Cl)cc1	-	-	-	-	.	.	.	.
CN(C)c1cc[n+](Cc2c(Cl)cccc2Cl)cc1	97.3	-	72.9	45.4	38.5	67.5	-	29.7
COCCNC(=O)CSCc1nc(-c2ccc(SC)cc2)oc1C	-	-	55.2	83.7	72.4	65.9	-	-
CC(=O)C1=NN(c2ccccc2)C(c2ccc3c(c2)OCO3)N1c1ccccc1 (stereo not drawn)	-	-	-	-	.	.	.	.
Cc1nn2cc(-c3ccc(-c4ccccc4)cc3)nc2s1	-	-	-	-	-	.	.	.
O=[N+]([O-])c1ccc(N2CCN(Cc3ccccc3)CC2)s1	-	-	-	-	.	-	-	-
SMILES	Beta apoptosis	Jurkat NFkB inh	Gli-Sufu antag	697 NFkB inh	697 NFkB conf	Gli-Sufu confirm	Gli cytotox	Wnt3a cs
S=c1[nH]nc(Cc2ccccc2)n1Cc1ccco1	-	-	.	-	.	.	.	.
COc1ccc2[nH]c3c(N4CCc5ccccc5C4)ncnc3c2c1	-	-	-	-	.	.	.	.
COc1ccc(/C=C2/SC(=S)N(CCCC(=O)Nc3cccc(O)c3)C2=O)cc1	-	-	62.0	62.5	71.4	57.6	-	-
Oc1c(C(c2ccccc2)N2CCOCC2)ccc2ccccc12 (stereo not drawn)	.	.	-	.	.	.	.	.
Cc1ccc(N=Nc2ccc(O)cc2)c(Br)c1	-	-	-	-	-	.	.	.
COc1ccc(NS(=O)(=O)c2ccc(-c3coc(C)n3)cc2)cc1OC	106.9	-	72.9	40.5	59.5	73.1	28.5	50.6
